Test results from PubChem BioAssay (EPA / NIEHS).
Inconclusive results are not listed. Some compounds were tested as several samples or in several runs, with calls that do not always agree. Activity calls are given as the source filed them. Rule for the calls: active = hit-call score of the fitted dose curve at least 0.9, where 1 is the maximum; inconclusive = response in the unintended direction; inactive = score below 0.9.

molecular target: Cellular tumor antigen p53 (Homo sapiens) (UniProt P04637); test: TOX21_p53_BLA_p2_ratio: Tox21 HCT-116 p53 Agonism Beta-lactamase Assay, Ratio, Phase 2 (AID 2283592)
Sequence (P04637 whole entry, looked up): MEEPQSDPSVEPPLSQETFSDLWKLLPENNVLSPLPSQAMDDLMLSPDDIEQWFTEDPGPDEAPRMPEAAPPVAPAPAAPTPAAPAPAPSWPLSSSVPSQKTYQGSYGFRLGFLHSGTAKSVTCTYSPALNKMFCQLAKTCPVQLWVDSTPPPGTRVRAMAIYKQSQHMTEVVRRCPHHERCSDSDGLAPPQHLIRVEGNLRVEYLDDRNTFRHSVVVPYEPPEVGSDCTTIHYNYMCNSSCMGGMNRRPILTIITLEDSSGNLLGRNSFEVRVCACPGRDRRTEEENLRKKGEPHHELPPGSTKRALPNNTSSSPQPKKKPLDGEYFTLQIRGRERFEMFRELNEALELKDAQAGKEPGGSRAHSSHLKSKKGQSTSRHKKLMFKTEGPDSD
In short: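 Cleaved-to-uncleaved substrate ratio (460 vs 530 nm) measured in HCT116 cells with an inducible beta-lactamase reporter linked to p53 activity. Compounds incubated 16 h at 37C before 2 h room-temperature CCF4-AM loading.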

Row | SMILES | outcome | AC50
1 | CNC(=C[N+](=O)[O-])NCCSCc1csc(CN(C)C)n1 | inactive | –
2 | O=C1CCCCCCCCCCCCCC1 | inactive | –
3 | CCCCCCC(O)CCCCCCCCCCC(=O)OC (centres undefined) | inactive | –
4 | COC(=O)c1ccccc1 | inactive | –
5 | C/C=C(\C)C(=O)OCC/C=C\CC | inactive | –
6 | C=CCOCC(CC)(CO)COCC=C | inactive | –
7 | CN1CCCC1 | inactive | –
8 | CCO[Si](CCCN)(OCC)OCC | inactive | –
9 | CCCCCCC1CCC(=O)O1 (centres undefined) | inactive | –
10 | O=[N+]([O-])c1ccccc1C(F)(F)F | inactive | –
11 | CCC(=O)OCc1ccc(OC)cc1 | inactive | –
12 | CCc1cc(C(N)=S)ccn1 | inactive | –
13 | CCC(C)=NO | inactive | –
14 | COc1cccc(OC)c1C(=O)O | inactive | –
15 | CCCCCC1CCCC(=O)O1 (centres undefined) | inactive | –
16 | COC(=O)[C@]1(C)CCC[C@@]2(C)[C@H]1CC=C1C=C(C(C)C)CC[C@@H]12 | inactive | –
17 | Cc1cc2nc3c(=O)[nH]c(=O)nc-3n(C[C@H](O)[C@H](O)[C@H](O)CO)c2cc1C | inactive | –
18 | Cc1cc(-n2nc3ccc(Cl)cc3n2)c(O)c(C(C)(C)C)c1 | inactive | –
19 | CCCCCCC1CCCC(=O)O1 (centres undefined) | inactive | –
20 | NC(=O)c1ccc(N)cc1 | inactive | –
21 | CC(C)=CCOC(=O)c1ccccc1 | inactive | –
22 | CC(C)(C)NC(=O)[C@@H]1CN(Cc2cccnc2)CCN1C[C@@H](O)C[C@@H](Cc1ccccc1)C(=O)N[C@H]1c2ccccc2C[C@H]1O | inactive | 40.8 µM (active)
23 | Oc1cccc2ccccc12 | inactive | –
24 | C=CN1CCCCCC1=O | inactive | –
25 | CC(=O)CCc1ccccc1 | inactive | –
26 | CNC[C@H](O)[C@@H](O)[C@H](O)[C@H](O)CO | inactive | –
27 | CN(C)c1ccc(C(c2ccccc2)c2ccc(N(C)C)cc2)cc1 | inactive | –
28 | c1ccc2c(c1)Oc1ccccc1S2 | inactive | –
29 | CCCCCC[C@@H](O)C/C=C\CCCCCCCC(=O)O | inactive | 68.9 µM (active)

test system: not listed separately; test: TOX21_p53_BLA_p3_viability: Viability Assessment in the Tox21 HCT-116 p53 Agonism Beta-lactamase Assay, Phase 3 (AID 2283593);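 note: cells exposed to compound for 16 h before reading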
In short: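 HCT-116 cells (4000/well) rested 5 h at 37C, then got DMSO compounds by pin tool (217-fold dilution) for 16 h at 37C, 5% CO2. After the bla read, CellTiter-Glo was added and luminescence read at 30 min, room temperature.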

Row | SMILES | outcome | AC50
30 | CNC(=C[N+](=O)[O-])NCCSCc1csc(CN(C)C)n1 | inactive | –
31 | O=C1CCCCCCCCCCCCCC1 | inactive | –
32 | CCCCCCC(O)CCCCCCCCCCC(=O)OC (centres undefined) | inactive | –
33 | COC(=O)c1ccccc1 | inactive | –
34 | C=CCOCC(CC)(CO)COCC=C | inactive | –
35 | CN1CCCC1 | inactive | –
36 | O=[N+]([O-])c1ccccc1C(F)(F)F | inactive | –
37 | CCc1cc(C(N)=S)ccn1 | inactive | –
38 | CCC(C)=NO | inactive | –
39 | COC(=O)[C@]1(C)CCC[C@@]2(C)[C@H]1CC=C1C=C(C(C)C)CC[C@@H]12 | inactive | –
40 | Cc1cc2nc3c(=O)[nH]c(=O)nc-3n(C[C@H](O)[C@H](O)[C@H](O)CO)c2cc1C | inactive | –
41 | Cc1cc(-n2nc3ccc(Cl)cc3n2)c(O)c(C(C)(C)C)c1 | inactive | –
42 | CCCCCCC1CCCC(=O)O1 (centres undefined) | inactive | –
43 | c1ccc(CNc2ncnc3nc[nH]c23)cc1 | inactive | –
44 | CC(C)=CCOC(=O)c1ccccc1 | inactive | –
45 | CC(C)(C)NC(=O)[C@@H]1CN(Cc2cccnc2)CCN1C[C@@H](O)C[C@@H](Cc1ccccc1)C(=O)N[C@H]1c2ccccc2C[C@H]1O | inactive | 43 µM (active)
46 | Oc1cccc2ccccc12 | inactive | –
47 | C=CN1CCCCCC1=O | inactive | –
48 | Oc1ccc(Oc2ccccc2)cc1 | inactive | –
49 | CC(=O)CCc1ccccc1 | inactive | –
50 | CNC[C@H](O)[C@@H](O)[C@H](O)[C@H](O)CO | inactive | –
51 | CN(C)c1ccc(C(c2ccccc2)c2ccc(N(C)C)cc2)cc1 | inactive | –
52 | c1ccc2c(c1)Oc1ccccc1S2 | inactive | –
53 | CCCCCC[C@@H](O)C/C=C\CCCCCCCC(=O)O | inactive | 30.5 µM (active)

molecular target: Cellular tumor antigen p53 (Homo sapiens) (UniProt P04637); test: TOX21_p53_BLA_p3_ratio: Tox21 HCT-116 p53 Agonism Beta-lactamase Assay, Ratio, Phase 3 (AID 2283596)
In short: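 Cells were seeded at 4000/well, rested 5 h at 37C, then dosed with DMSO compound solutions (217-fold dilution) for 16 h. CCF4-AM substrate was loaded for 2 h at room temperature, and the 460/530 nm emission ratio was fitted for gain of signal versus DMSO.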

Row | SMILES | outcome | AC50
54 | CNC(=C[N+](=O)[O-])NCCSCc1csc(CN(C)C)n1 | inactive | –
55 | O=C1CCCCCCCCCCCCCC1 | inactive | –
56 | COC(=O)c1ccccc1 | inactive | –
57 | O=S(=O)(O)c1cccc2ccccc12 | inactive | –
58 | C/C=C(\C)C(=O)OCC/C=C\CC | inactive | –
59 | C=CCOCC(CC)(CO)COCC=C | inactive | –
60 | CCO[Si](CCCN)(OCC)OCC | inactive | –
61 | CCCCCCC1CCC(=O)O1 (centres undefined) | inactive | –
62 | O=[N+]([O-])c1ccccc1C(F)(F)F | inactive | –
63 | CCC(=O)OCc1ccc(OC)cc1 | inactive | –
64 | CCc1cc(C(N)=S)ccn1 | inactive | –
65 | COc1cccc(OC)c1C(=O)O | inactive | –
66 | COC(=O)[C@]1(C)CCC[C@@]2(C)[C@H]1CC=C1C=C(C(C)C)CC[C@@H]12 | inactive | –
67 | Cc1cc2nc3c(=O)[nH]c(=O)nc-3n(C[C@H](O)[C@H](O)[C@H](O)CO)c2cc1C | inactive | –
68 | Cc1cc(-n2nc3ccc(Cl)cc3n2)c(O)c(C(C)(C)C)c1 | inactive | –
69 | CC(C)(C)NC(=O)[C@@H]1CN(Cc2cccnc2)CCN1C[C@@H](O)C[C@@H](Cc1ccccc1)C(=O)N[C@H]1c2ccccc2C[C@H]1O | inactive | –
70 | Oc1ccc(Oc2ccccc2)cc1 | inactive | –
71 | CC(=O)CCc1ccccc1 | inactive | –
72 | CNC[C@H](O)[C@@H](O)[C@H](O)[C@H](O)CO | inactive | –
73 | CN(C)c1ccc(C(c2ccccc2)c2ccc(N(C)C)cc2)cc1 | inactive | –
74 | CCCCCC[C@@H](O)C/C=C\CCCCCCCC(=O)O | inactive | 36.6 µM (active)
